Laboratory results taken from the supplement of paper PMC6555819.

Legend:
Assay in all cases: PBM binding z-score (relative to random genomic background probes); higher = stronger binding; sequences stand for … in GC…GCGATTGACAGCGTAGAATGAAGG
[1] = tested on: RARb homodimer (NR concentration 270 nM)
Procedure, shortened: (§1)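 On custom Agilent 4×180K arrays, double-stranded probes with 34-nt variable regions carried direct-repeat seeds, single-nucleotide variants, half-site ablations or random human genomic background. Ligand-free nuclear receptor dimers were applied for 1 h, and binding was read with antibodies against each partner (one per run). Binding z-scores come from regression-normalized fluorescence, with the random background probes as reference.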

[2] = tested on: RARg:RXRa (NR concentration 270 nM, RXRa partner concentration 90 nM)
Procedure, shortened: as §1

[3] = tested on: RARg homodimer (NR concentration 270 nM)
Procedure, shortened: as §1

[4] = tested on: RXRa DBDmut IVT, anti-RXR (DBD mutation: RXRa K156A/R161A, NR concentration 90 nM)
Procedure, shortened: as §1

[5] = tested on: RXRa homodimer (NR concentration 180 nM)
Procedure, shortened: as §1

[6] = tested on: THRa:RXRa (NR concentration 90 nM, RXRa partner concentration 90 nM)
Procedure, shortened: as §1

[7] = tested on: THRa homodimer (NR concentration 90 nM)
Procedure, shortened: as §1

[8] = tested on: VDR:RXRa (NR concentration 270 nM, RXRa partner concentration 90 nM)
Procedure, shortened: as §1

[9] = tested on: VDR homodimer (NR concentration 270 nM)
Procedure, shortened: as §1

| Sequence | PBM binding z-score [1] | PBM binding z-score [2] | PBM binding z-score [3] | PBM binding z-score [4] | PBM binding z-score [5] | PBM binding z-score [6] | PBM binding z-score [7] | PBM binding z-score [8] | PBM binding z-score [9] |
| --- | --- | --- | --- | --- | --- | --- | --- | --- | --- |
| TAGCCTAGGTCATTCAGGGCCCAGTATAGAAAGC | 2.54 | 3.96 | 4.34 | 1.96 | 3.13 | 3.47 | 0.59 | 2.8 | 1.54 |
| CGTCCAAGGTCATAGGTGGTCAGTGAAGACAGAT | 4.26 | 5.65 | 5.75 | 3.99 | 5.94 | 4.18 | 2.79 | 4.72 | 3.02 |
| CATACAGGGTCAGCTAAGCCAGAGTAGGGACGGC | 2.87 | 4.23 | 4.37 | 1.77 | 4.2 | 3 | 0.863 | 2.69 | 1.04 |
| CTCGAAAGGTCGGTTGAGGTGAGTCTACGGATAA | 2.36 | 2.73 | 2.99 | 1.03 | 2.34 | 5.01 | 1.58 | 2.45 | 0.44 |
| TCTATTAGTTGAATAGGGCAACCGAAACAGCGGA | 0.977 | 0.99 | 0.765 | 0.685 | 0.759 | 0.247 | -0.423 | 0.6 | -0.139 |
| ACTAGCCGGCCAAGTTTGGGTCACTCAAACAAAG | 2.27 | 1.35 | 1.48 | -0.475 | 0.851 | 2.15 | 1.23 | 0.6 | 0.121 |
| TCAGACAGGTGATGGTAACTCAGGTACGCAGTCG | 0.401 | 0.447 | 0.147 | 0.843 | 0.688 | 0.659 | 0.545 | 0.615 | 0.532 |
| CAAACTAGGTCACCGGAAGCTCAAAGTCCGCATG | 3.48 | 4.84 | 5.66 | 1.98 | 3.81 | 3.38 | 1.92 | 2.23 | 0.814 |
| TGTCAAAGTTCACAGGTAACGTAAGTATCCACAC | 4.22 | 5.7 | 5.98 | 3.69 | 5.48 | 2.53 | -0.165 | 4.54 | 3.53 |
| AGTCAAAGTTAAGGACGAGGTAACGTAAAGCACG | 0.455 | 0.647 | 0.899 | -0.752 | 0.474 | 3.19 | 2.65 | -0.131 | -0.263 |
| CCAAGTAGGTTATGGGGCATTCAGGCAACGGTGA | 0.93 | 0.634 | 0.608 | 0.0857 | 0.733 | 0.508 | -0.0137 | -0.0794 | 0.318 |
| TCTATTAGTTGATTAGGGCAACCGTAACAGCGGA | 0.955 | 0.567 | 0.671 | 1.16 | 0.558 | 0.75 | 0.547 | 0.769 | 0.281 |
| TTACCAAGGTGAAGGTCGTCGATCCCTCTGTAGA | 1.78 | 1.59 | 1.7 | -0.188 | 2.12 | 2.36 | 0.653 | 1.09 | -0.137 |
| ATCTCCAGGTAAAGATAGTTCAGTGAATGCAAAT | 1.03 | 0.342 | 0.839 | 0.0268 | -0.000636 | 1.06 | 0.451 | 0.845 | 0.711 |
| ATCTCTATGTAAAGATAGTTCAGTGAATGCAAAT | 0.692 | 0.486 | 0.571 | 0.0227 | 0.467 | 0.271 | -0.195 | 0.557 | 0.366 |
| TCGAGTAGGTCACCAATGGGGCATTCAGCTTTCT | 3.59 | 5.11 | 4.61 | 0.972 | 3.44 | 2.42 | -0.0324 | 2.62 | 0.0095 |
